# Bioassay records deposited in PubChem BioAssay by National Center for Advancing Translational Sciences (NCATS).
# Pf growth 96h: Primary qHTS for delayed death inhibitors of the malarial parasite plastid, 96 hour incubation; Potency, µM (series often up to 28.7 µM), inactives show at the highest dose activity change, negative = inhibition, most hits filed as inhibitors; 320,000 compounds, 6.9% hits; P. falciparum luciferase reporter growth, 96 h; active = well fitted inhibition curve with a large enough effect; inconclusive = small, poorly fitted or top-dose-only effect, or another doubt; inactive = no such curve, though single readings can be large or run the other way; note: potency is the fitted concentration of half-maximal effect; % is set by controls: 0 for no effect and ±100 for the full control effect
#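 Delayed-death screen, second-generation endpoint: infected erythrocytes, 2% hematocrit, 0.05% parasitemia final; 96 hours at 37 C, 5% CO2; luciferase detection reagent; luminescence decrease equals reduced growth.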
# Shiga toxin inh: A qHTS for Small Molecule Inhibitors of Shiga Toxin; Vero cells, Shiga toxin protein synthesis inhibition reporter; inhibition, % at 38.7 µM; AID 2315, 2010; 290,000 compounds, 9.2% hits; in the data active = inhibition mostly above about 28%, no sharp cut-off; inactive = mostly below about 43%; note: 0% is about no effect
# Pf growth 48h: Primary qHTS for delayed death inhibitors of the malarial parasite plastid, 48 hour incubation; 310,000 compounds, 5.9% hits; P. falciparum luciferase growth in erythrocytes, 48 h; AID 504832, 2011; Potency, µM (series often up to 28.7 µM), inactives show at the top dose activity change, negative = inhibition, actives largely listed as inhibitors; active = well fitted inhibition curve with a large enough effect; inconclusive = small, poorly fitted or top-dose-only effect, or another doubt; inactive = no such curve, though single readings can be large or run the other way; note: potency is the fitted concentration of half-maximal effect; % is set by controls: 0 for no effect and ±100 for the full control effect
#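 A one-generation exposure of luciferase-tagged malaria parasites in RPMI 1640/Albumax erythrocyte culture, 37 C and 5% CO2. Inhibition is inferred from decreased luminescence after adding detection reagent.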
# Cycloheximide cs: Cycloheximide Counterscreen for Small Molecule Inhibitors of Shiga Toxin | cell reporter, cycloheximide protein synthesis inhibition counterscreen | max response, % | 300,000 compounds, 12% hits | AID 2314, 2010; in the data active = max response mostly above about 13%, no sharp cut-off; inactive = mostly below about 14%; note: read at 38.3 µM for the half of the compounds with a filed dose; 0% is about no effect
# SARS PLpro yeast: qHTS of Yeast-based Assay for SARS-CoV PLP. S. cerevisiae expressing SARS-CoV PLpro, growth rescue. Potency, µM (titrated, usually from 32.9 µM), without a hit: at the highest dose activity, positive = growth rescue, hits mostly activators. 330,000 compounds, 0.19% hits. AID 485353, 2010; note: potency is the fitted concentration of half-maximal effect; 0% is about no effect; nearly all actives have a fitted effect of over 55% in size
# NS1 function inh: qHTS Assay for Inhibitors of Influenza NS1 Protein Function. Potency, µM (series often up to 46.1 µM), for inactives: top-dose activity, positive = more growth. 270,000 compounds, 0.4% hits; note: potency is the fitted concentration of half-maximal effect; actives are rising curves; nearly all actives have a fitted effect of over 50% in size
#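 Growth recovery, yeast-based: influenza A NS1 expressed in S. cerevisiae causes slow growth, and suppressors are detected by OD600. The parent strain without NS1 is used as positive control.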
# Numbers without * were called inactive; i = inactive; ? = inconclusive; . = no result given; [ ] = another dose, or the depositor's remark. Hits are enriched below; roughly 21% of the tested compounds scored in any of these assays. Unless noted, calls come from the whole dose curve.
SMILES,Pf growth 96h,Shiga toxin inh,Pf growth 48h,Cycloheximide cs,SARS PLpro yeast,NS1 function inh
COC(=O)c1ccc(C(=O)OC)c(N)c1,34%,17,39%,13,3%,-11%
COc1ccccc1/C=C/CN1CCCC(CCC(=O)NCc2ccc(F)c(F)c2)C1 (stereo not given),72%,25,?,-2,0%,1%
COC(=O)c1c(C)nn(-c2ccc(OC(F)(F)F)cc2)c1-c1snnc1C,13µM*,-10,?,2,0%,5%
OCCSc1nnc(Nc2ccccc2)s1,?,87*,-19%,38*,-10%,-88%
O=C(CS(=O)(=O)c1ccccc1)NCc1ccccc1,15%,-5,1%,-2,?,5%
CCCc1c(C(=O)NNc2ccccc2OC)cnn1-c1ccccc1,9.3µM*,41*,?,23*,-1%,4%
O=C1C(=O)N(c2nccs2)C(c2ccccc2F)/C1=C(\O)c1ccc2c(c1)OCCO2 (stereo not given),-15%,33,-18%,32*,2%,13%
CCc1ccc(NC(=O)COC(=O)C2(c3ccc(Cl)cc3)CCCC2)cc1,15µM*,-7,-15%,6,5%,-3%
CCCCn1c(N)c(N(CC(C)C)C(=O)c2ccc([N+](=O)[O-])o2)c(=O)[nH]c1=O,?,.,-27%,.,7%,.
C=C(C)c1cccc(C(C)(C)NC(=O)Nc2ncccn2)c1,8.3µM*,31,?,-3,-2%,-15%
CN(C)c1ccc(/C=C/c2cc[n+](C)cc2)cc1,?,-17,.,-3,-10%,-13%
CC1(C)CC(=O)C=C(OC(=O)c2ccc(Cl)cc2)C1,17%,14,29%,10,10%,0%
CC(C)N(C(=O)CSc1ccc(S(=O)(=O)N2CCCCC2)cn1)C(C)C,?,.,?,.,10%,.
COc1ccccc1C1c2[nH]c3ccccc3c2CCN1Cc1cnc(C)s1 (stereo not given),?,-29,?,-2,-1%,2%
CCOC(=O)CN(C(=O)c1ccccc1[N+](=O)[O-])C(C)(C)C,24%,-4,36%,1,1%,0%
O=C(N/N=C/c1cccs1)c1cccc(NC(=O)c2ccc(Cl)cc2)c1,?,13,-21%,29*,-12%,-5%
Cc1ccccc1OCCCCn1cnc2ccccc21,-11%,23,.,16*,8%,-152%
COc1ccc([C@@H]2[C@@H]3C(=O)N(C(C)(C)C)C(=O)[C@@H]3[C@]3(CC(C)C)C(=O)N(c4cccc(Br)c4)C(=O)N23)cc1,3.7µM*,-10,?,-4,0%,13%
CCOc1ccc(NC(=O)CCN2CCN(S(=O)(=O)c3cc(Cl)ccc3OC)CC2)cc1,2.6µM*,-2,?,-2,0%,-14%
O=C(c1ccc(Cl)cc1)N1CCn2c1nc1ccccc12,16%,4,-15%[5.75 µM],-4,0%,.
CN(C)CCNc1ncnc2c1cnn2-c1ccc(Cl)cc1,?,56,.,30*,-1%,7%
O=C(/C=C/c1ccccc1Cl)Nc1cccc(O)c1,375%,78*,278%,26*,2%,.
CCOC(=O)Cc1csc(NC(=O)/C=C/c2ccc(OC)cc2)n1,14%,115*,21%,37*,-3%,.
S=C(Nc1cc(Cl)cc(Cl)c1)N1CCN(c2ccccn2)CC1,17%,-9,16%,6,-1%,-4%
CCOC(=O)c1sc(NC(=O)CSCc2c(C)noc2C)nc1C,?,.,10µM*,.,2%,.
SMILES,Pf growth 96h,Shiga toxin inh,Pf growth 48h,Cycloheximide cs,SARS PLpro yeast,NS1 function inh
O=C(N/N=C\c1ccoc1)c1ccco1,12%,61*,11%,35*,-2%,-8%
COc1cc(O)c(C(CCN2CCN(c3ccccc3)CC2)c2cc(OC)c(OC)c(OC)c2)c(OC)c1 (stereo not given),0.93µM*,6,1.3µM*,4,4%,-2%
CCOC(=O)c1n[nH]c2ccccc12,?,-29,9%,-2,-3%,-12%
Cn1c(SCc2ccc(F)cc2)nnc1-c1cnccn1,20%,61*,24%,20*,1%,-2%
CCN(CC)CCNC(=O)c1[nH]c2ccc(OCc3ccccc3)cc2c1C,10%,-31,?,1,0%,.
CCOC(=O)C1CCCN(C(=O)CCc2nnc(-c3ccc(C(C)=O)s3)o2)C1 (stereo not given),6%,109*,-31%,63*,-15%,2%
O=C(Nc1ccc(-c2noc(CCc3ccccc3)n2)cc1)c1cccnc1,27%,40*,?,27*,-1%,-6%
CCCn1c(=O)c2ccccc2n2c(SCCOc3ccc(Cl)cc3)nnc12,27%,70*,27%,13,6%,-7%
O=C(Nc1nncs1)C1c2ccccc2Oc2ccccc21,4%,17,.,-3,-5%,0%
CCOC(=O)c1cc(C#N)c(N2CCN(C)CC2)nc1-c1ccccc1,?,-8,?,-3,1%,14%
CC(C)(C)OC(=O)C[C@@H]1C/C=C\C[C@H](CC(=O)N(CCO)Cc2ccccc2)C(=O)N2CCC[C@H]2COC1=O,.,.,.,.,3%,.
CCN(C(=O)COC(=O)CNC(=O)c1ccc2ccccc2c1)C1CCS(=O)(=O)C1 (stereo not given),31%,-10,i,3,-1%,.
COc1ccc(CCNc2cc(C)nc3c(-c4ccc(Cl)cc4)cnn23)cc1OC,5%,-8,-14%,6,-16%,13%
O=C(Cn1cnc([N+](=O)[O-])n1)N/N=C/c1ccccc1O,?,-6,?,-3,2%,-3%
Cc1cc(C)n2ncc(S(=O)(=O)c3ccccc3)c2n1,?,2,0%,-5,1%,-2%
CCC(C)c1ccc(NC(=O)COC(=O)C2=COCCO2)cc1 (stereo not given),14%,21,.,16,-5%,-5%
O=C(CCn1c(=O)c2ccccc2n(Cc2ccccc2)c1=O)NC1CCN(Cc2ccccc2)CC1,8.3µM*,0,?,-3,-6%,-9%
Cc1ccc(-c2cn(-c3ccccc3)c(SCC(N)=O)n2)cc1C,6%,43*,39%,37*,-11%,-24%
CC(C)c1ccc(N2C(=O)NC(=O)/C(=C/C=C/c3ccco3)C2=O)cc1,79%,-3,15%,-2,-17%,18%
O=S(=O)(Nc1ccccn1)c1cnc(Cl)c(Br)c1,?,-6,-16%,-4,9%,2%
CCOc1ccc(/C=C/C(=O)Nc2ccc(OC)cc2[N+](=O)[O-])cc1,?,21,21%,7,4%,-8%
